LASV entry inh: blocks Lassa virus binding to or entry into cells. Lassa virus pseudotype entry inhibition, cell reporter. Potency, µM (doses to about 37.9 µM), hits mostly inhibitors. actives 1.2% (n = 300,000). AID 540256; calls by dose curve; tested in HEK293 cells; note: nearly all actives have a fitted effect of over 50% in size
Marburg entry inh: inhibitors of Marburg virus binding or cell entry. Marburg virus pseudotyped entry inhibition, cell reporter. Potency, µM (top dose mostly 37.8 µM), hits mostly inhibitors. actives 1.8% (n = 300,000). AID 540276; calls by dose curve; tested in HEK293 cells
VACV mCherry inh: vaccinia inhibition (mCherry reporter) | Potency, µM (titrated, usually from 36.5 µM), most hits filed as inhibitors | actives 0.63% (n = 310,000) | Vaccinia virus mCherry reporter infection, fluorescence; calls by dose curve; tested in A549 cells; note: nearly all actives have a fitted effect of over 35% in size
VACV Venus inh: inhibitors of vaccinia virus (Venus reporter) | Vaccinia virus Venus reporter expression, fluorescence | Potency, µM (top dose mostly 36.5 µM), actives largely listed as inhibitors | actives 0.46% (n = 330,000) | AID 720580; calls by dose curve; tested in A549 cells; note: nearly all actives have a fitted effect of over 30% in size
FMDV antiviral: foot and mouth disease virus antiviral activity; FMDV antiviral cell-based qHTS; Potency, µM (titrated, usually from 57.9 µM), most hits filed as inhibitors; actives 1.2% (n = 410,000); calls by dose curve; tested in HEK293T cells; note: read-out not given here; nearly all actives have a fitted effect of over 45% in size
HCMV inh: human cytomegalovirus inhibition. HFF cells, HCMV-luciferase reporter, 72 h; hits give low values. activity change, negative = inhibition, % at 57.5 µM. actives 4.5% (n = 410,000); in the data active = activity change below about -60%; inconclusive = no clear call, values can overlap the other calls; inactive = above about -39%
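HFF cells seeded 16 h at 37C, treated with compounds, infected with luciferase-reporter HCMV at MOI 1 PFU/cell; luciferase read at 72 h post infection, normalized to buffer-only and Salinomycin controls.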
Of the large screens only hits and unclear results are named; the others gave an inactive call; ! = not active in a repeat. Most compounds without a hit are left out; they make up all but 6.5% or so of the library.

O=C(COC(=O)c1ccc(S(=O)(=O)N2CCCC2)cc1)Nc1cccnc1Cl	none
COc1ccc2nc(NC(=O)C3CCN(S(=O)(=O)c4cccs4)CC3)sc2c1	LASV entry inh 15µM, Marburg entry inh inconclusive, VACV mCherry inh inconclusive, VACV Venus inh inconclusive, FMDV antiviral 14µM, HCMV inh -97
CCOC(=O)C1=C(C)OC(N)=C(C#N)C1c1cccs1 (stereo unspecified)	none
CCCCc1cc(=O)oc2cc(O)ccc12	HCMV inh -103.7
Cc1cccc(C(=O)Oc2c(Sc3ccccc3)c(C)nn2C(C)(C)C)c1	LASV entry inh inconclusive, FMDV antiviral inconclusive
CCNS(=O)(=O)c1ccc(CCC(=O)N2CCN(c3cccc(Cl)c3)CC2)cc1	LASV entry inh inconclusive, Marburg entry inh inconclusive, FMDV antiviral 28µM
CN1/C(=C/c2cccc[n+]2CCO)Sc2ccccc21	HCMV inh inconclusive
CCCCCc1cc(=O)oc2c(C(CCN3CCCCC3)c3cc(OC)c(OC)c(OC)c3)c(OC)cc(OC)c12 (stereo unspecified)	VACV mCherry inh inconclusive, VACV Venus inh 15.8µM, FMDV antiviral inconclusive (no result: LASV entry inh, Marburg entry inh)
CC(C)N1CCc2c(sc(NC(=O)c3cc4cc([N+](=O)[O-])ccc4s3)c2C(N)=O)C1	VACV mCherry inh inconclusive, HCMV inh -95 (no result: LASV entry inh, Marburg entry inh)
O=C1/C(=C/c2cccs2)COc2ccccc21	Marburg entry inh inconclusive
CCN(CC)S(=O)(=O)c1ccc(N/N=C/c2ccc(O)cc2O)nc1	LASV entry inh 2.31µM, Marburg entry inh 3.26µM, VACV mCherry inh 3.98µM, VACV Venus inh inconclusive, HCMV inh -101.0
Cc1cc(C)c(NC(=O)Cn2nnc(C(=O)NCc3cccs3)c2N)c(C)c1	Marburg entry inh inconclusive, FMDV antiviral 40µM!
COc1ccc(OC)c(-c2cc(C(=O)Nc3c(C)nn(Cc4ccc(C)cc4)c3C)no2)c1	FMDV antiviral inconclusive
COc1cc2oc(-c3ccc(O)cc3)cc(=O)c2c(OC)c1O	VACV mCherry inh inconclusive, VACV Venus inh inconclusive (no result: LASV entry inh, Marburg entry inh)
CCOC(=O)C1C(=O)C=C(c2ccccc2)CC1c1ccccc1 (stereo unspecified)	LASV entry inh inconclusive, Marburg entry inh inconclusive
COC(=O)C1CCCCN1Cc1ccc2c(c1)CN(C(=O)c1cc(C)nc3cc(F)ccc13)CCO2 (stereo unspecified)	none (no result: LASV entry inh, Marburg entry inh, HCMV inh)
CCOc1ccc(NC(=O)Cn2c(=O)n(-c3cccc(Cl)c3)c(=O)c3c2c2cc(C)ccc2n3C)cc1	none
COc1cc(OC)c2nc(-c3cc4c(c(OC)c3)OCCN(Cc3cn(C)nc3C)C4)cc(C)c2c1	none (no result: LASV entry inh, Marburg entry inh, HCMV inh)
CC(=O)NC(C)c1cc(Cl)c2cccnc2c1O (stereo unspecified)	HCMV inh -95.9 (no result: LASV entry inh, Marburg entry inh, VACV mCherry inh, VACV Venus inh)
C[C@@]12C(=O)Nc3ccc(F)cc3C(=O)N1[C@H]1c3cc(Br)ccc3OC[C@@H]1[C@@H]2c1ccccc1	VACV Venus inh inconclusive, HCMV inh -70 (no result: LASV entry inh, Marburg entry inh)
Cc1cc(C(=O)NCc2nc(-c3ccccc3NC(=O)C3CCCO3)oc2C)nc(C)n1 (stereo unspecified)	none (no result: LASV entry inh, Marburg entry inh, HCMV inh)
COc1ccc(S(=O)(=O)N2CCc3ccccc32)cc1C(=O)OCc1c(C)noc1C	LASV entry inh 18µM, Marburg entry inh 3.5µM
CCC(C)NC(=O)c1ccc2c(=O)n3c(nc2c1)CCCCC3 (stereo unspecified)	none
CCOC(=O)c1cnc2c(C)cc(C)cc2c1NCCN1CCOCC1	none (no result: Marburg entry inh)
COc1ccc(N(C)S(=O)(=O)c2cccc(C(=O)N3CCN(Cc4ccc5c(c4)OCO5)CC3)c2)cc1	LASV entry inh inconclusive, Marburg entry inh inconclusive, FMDV antiviral inconclusive
COc1ccc(-n2cc(CNC3CCN(C)CC3)c(-c3cccc(F)c3)n2)cc1	LASV entry inh 11µM, Marburg entry inh 3.2µM, VACV mCherry inh inconclusive, VACV Venus inh inconclusive
Cc1c(C(=O)NCC2Cc3cccc(-c4cncnc4)c3O2)c(-c2ccccc2)nn1-c1ccccc1 (stereo unspecified)	none (no result: LASV entry inh, Marburg entry inh, HCMV inh)
C=C1C(=O)C2=CC1CCC(=O)C1(C)CCC(OC(C)=O)C(C)(C)C1CC2O (stereo unspecified)	LASV entry inh 13µM, Marburg entry inh inconclusive, VACV mCherry inh 2.5µM, VACV Venus inh 4µM, FMDV antiviral 7.9µM, HCMV inh -99
C=CCNC(=S)N1CCN(Cc2ccc3c(c2)OCO3)CC1	HCMV inh -98 (no result: LASV entry inh, Marburg entry inh, VACV mCherry inh, VACV Venus inh)
CCc1ccc(C(=O)NC(=S)Nc2ccc(N3CCOCC3)cc2)cc1	VACV mCherry inh inconclusive, VACV Venus inh inconclusive, HCMV inh -89.3 (no result: LASV entry inh, Marburg entry inh)
O=C(NN=Cc1ccc2c(c1)OCO2)NN=Cc1ccc2c(c1)OCO2	LASV entry inh inconclusive, Marburg entry inh inconclusive
N#Cc1ccccc1NC(=O)COC(=O)c1ccc(F)cc1F	none
S=C(NCc1ccccc1)Nc1cccc2cnccc12	Marburg entry inh inconclusive, FMDV antiviral inconclusive, HCMV inh -87 (no result: LASV entry inh)
CCc1ccc(NC(=O)CSc2nc(-c3ccccc3Cl)nc3c2Cc2c(CO)cnc(C)c2O3)cc1	VACV mCherry inh inconclusive, VACV Venus inh inconclusive (no result: Marburg entry inh)
CCOC1=C2[C@H](c3ccc(CC)cc3)N(S(=O)(=O)c3ccc(C)cc3)C[C@H]2C(C#N)(C#N)C(C#N)(C#N)C1	FMDV antiviral 35.5µM, HCMV inh -74.0 (no result: LASV entry inh, Marburg entry inh)
C[C@]12C(=O)N(c3cccc(F)c3)C(=O)N1[C@@H]1c3ccccc3OC[C@@H]1[C@H]2c1ccccc1	VACV mCherry inh inconclusive, HCMV inh -86 (no result: LASV entry inh, Marburg entry inh)
O=C1CCc2ccc(OCCCCN3CCN(c4cccc(Cl)c4Cl)CC3)cc2N1	VACV mCherry inh inconclusive, FMDV antiviral 20µM (no result: LASV entry inh, Marburg entry inh)
CCN(CC)CCNC(=O)c1ccc2c(=O)n(C3CCCC3)c(=S)[nH]c2c1	LASV entry inh inconclusive, Marburg entry inh 8.2µM (no result: VACV mCherry inh, VACV Venus inh)
CC(C)NC(=O)c1csc(N2CCN(CCc3ccccc3)C2=O)n1	none (no result: LASV entry inh, Marburg entry inh, VACV mCherry inh, VACV Venus inh, FMDV antiviral)
CC(NC(=O)c1cccnc1)c1nnc2n1CCN(Cc1ccc(F)cc1F)CC2 (stereo unspecified)	none (no result: LASV entry inh, Marburg entry inh, HCMV inh)
Cc1ccc(NC(=O)Nc2nnc(N3CCCCC3)s2)c(C)c1	none
CCCN1C(C(=O)c2ccccc2)=C(OC(=O)COc2ccccc2)c2ccccc2S1(=O)=O	Marburg entry inh inconclusive, VACV mCherry inh inconclusive, VACV Venus inh inconclusive, HCMV inh -88
CC(=O)n1cc(N(C(=O)CCl)c2ccccc2)c2ccccc21	LASV entry inh inconclusive, Marburg entry inh inconclusive, FMDV antiviral 14.1µM, HCMV inh -97.6
O=C(NCCSCc1c(F)cccc1Cl)c1ccc(CN2CCOCC2)cc1	FMDV antiviral inconclusive, HCMV inh -63
CCN(CC)S(=O)(=O)c1ccc2c(c1)c(=O)c(C(=O)NCCOC)cn2C	none (no result: VACV mCherry inh, VACV Venus inh)
O=C(NC1CCCCC1)c1ccc(S(=O)(=O)N2CCCCC2)cc1	LASV entry inh 2.06µM (no result: VACV mCherry inh, VACV Venus inh)
Cc1ccc(CNC(=O)CN2CCC(C(N)=O)CC2)cc1	none (no result: VACV mCherry inh, VACV Venus inh)
O=C(Nc1ccccc1C(F)(F)F)c1c(F)cccc1Cl	none (no result: VACV mCherry inh, VACV Venus inh)
CC(=O)c1cccc(NC(=O)/C=C/c2ccc([N+](=O)[O-])s2)c1	LASV entry inh 7.1µM, Marburg entry inh inconclusive, FMDV antiviral inconclusive, HCMV inh -96
O=C(N/N=C/c1ccc(O)cc1)c1cc(-c2ccc3c(c2)OCO3)n[nH]1	LASV entry inh inconclusive, Marburg entry inh 7.94µM, VACV mCherry inh inconclusive, HCMV inh inconclusive

Screening results (PubChem BioAssay)
